Screens from PubChem BioAssay.
Rows were chosen to be rich in hits. Some 19% of all compounds tested hit in one or more screens of this group.
IL-1B inflam inh: qHTS for Inhibitors of Inflammasome Signaling: IL-1-beta AlphaLISA Primary Screen; THP-1 LPS/ATP IL-1B secretion, AlphaLISA, 16 h; hits give low values; activity change, % at 57.5 µM; 360,000 compounds, 4.7% hits; AID 743279, 2014; in the data active means activity change below about -50%; inconclusive means mostly about -30% to -49%; further: on the % scale 0 is the no-effect control and ±100 the full control effect
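THP-1 cells pretreated 1 hr with compounds (up to 57.5 uM final), then stimulated with LPS (250 ng/mL final) plus ATP (1.25 mM final); secreted IL-1B measured by AlphaLISA after 16 hr, decreased signal indicating inhibition.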
HepG2 viability: qHTS for Inhibitors of TGF-b: Cytotox Counterscreen | AID 588856, 2011 | Potency, µM (series often up to 46.1 µM), for the others: at the highest dose activity change, negative = cytotoxicity, actives largely listed as cytotoxic | HepG2 CAGA-GFP viability, ATP luminescence, 18 h | 410,000 compounds, 0.76% hits; further: potency means the concentration at half of the fitted maximal effect
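CellTiter-Glo luminescence gave cytotoxicity after 18 hours at 37 degrees C. The cells were HepG2 CAGA-GFP in 1% FBS DMEM, stimulated with 500 pg/mL TGF-beta after compound addition. %Activity was normalised to no-cell wells (complete cell-killing) and DMSO (no toxicity), and curves were fitted and classified.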
TDP1 cell noCPT: qHTS for Inhibitors of human tyrosyl-DNA phosphodiesterase 1 (TDP1): qHTS in cells in absence of CPT; DT40 Tdp1-/- hTDP1 cells, no CPT, ATP luminescence, 48 h; Potency, µM (top dose mostly 46.2 µM), without a hit: top-dose activity change, negative = growth inhibition, actives largely listed as inhibitors; 420,000 compounds, 15% hits; AID 686978, 2013; further: potency means the concentration at half of the fitted maximal effect; on the % scale 0 is the no-effect control and ±100 the full control effect; nearly all actives have a fitted effect of over 55% in size
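Chicken DT40 Tdp1-/- cells stably complemented with human TDP1 were seeded at 400 cells/well with DMSO in place of 20 nM camptothecin. After compound pinning, cells grew at least 48 hr at 37 °C; viability read by CellTiter-Glo luminescence.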
TGFb SMAD3 inh: qHTS for Inhibitors of TGF-b; 410,000 compounds, 1.2% hits; Potency, µM (top dose mostly 46.1 µM), inactives show at the top dose activity, negative = inhibition, most hits filed as inhibitors; HepG2 CAGA-GFP TGF-b/SMAD3 reporter, GFP fluorescence, 18 h; TGF-beta stimulated, 500 pg/mL final; further: potency means the concentration at half of the fitted maximal effect; on the % scale 0 is the no-effect control and ±100 the full control effect; nearly all actives have a fitted effect of over 65% in size
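Per well, imaged GFP fluorescence of HEPG2 CAGA-GFP cells gives the signal; cells get compound, then TGF-beta (500 pg/mL final), 18 h at 37 degrees C; %Activity versus -TGF-beta and +DMSO controls.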
S-ASM inh: Inhibitors of Secretory Acid Sphingomyelinase (S-ASM): qHTS; Sphingomyelin phosphodiesterase (Homo sapiens), P17405; placental ASM, HMU-PC fluorogenic substrate, 60 min; Potency, µM (highest dose often 57.5 µM), for inactives: top-dose activity change, negative = inhibition, hits mostly inhibitors; 340,000 compounds, 0.006% hits; AID 504937, 2011; further: potency means the concentration at half of the fitted maximal effect
Target sequence (P17405 47-631 limits assumed): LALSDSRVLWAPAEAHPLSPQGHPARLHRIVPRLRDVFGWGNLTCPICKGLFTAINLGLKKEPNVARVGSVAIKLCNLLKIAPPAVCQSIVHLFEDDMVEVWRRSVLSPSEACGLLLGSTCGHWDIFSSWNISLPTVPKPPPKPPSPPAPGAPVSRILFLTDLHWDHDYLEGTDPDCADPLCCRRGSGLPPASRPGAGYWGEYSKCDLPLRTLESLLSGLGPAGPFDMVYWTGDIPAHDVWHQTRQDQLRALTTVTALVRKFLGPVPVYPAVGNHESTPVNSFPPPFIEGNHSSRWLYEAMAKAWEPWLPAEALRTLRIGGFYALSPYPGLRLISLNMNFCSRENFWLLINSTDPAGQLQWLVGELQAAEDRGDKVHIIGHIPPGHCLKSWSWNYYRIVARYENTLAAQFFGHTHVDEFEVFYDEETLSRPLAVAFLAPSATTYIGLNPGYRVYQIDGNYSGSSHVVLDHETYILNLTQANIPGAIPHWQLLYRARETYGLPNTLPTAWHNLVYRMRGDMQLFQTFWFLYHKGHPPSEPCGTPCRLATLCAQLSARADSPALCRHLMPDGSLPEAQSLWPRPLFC
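Fluorescence read-out (Ex 386 nm, Em 447 nm) after stopping the reaction at pH 10. Enzyme: ASM from human placenta; substrate HMU-PC0, 9 uM final; 60 min, 37 °C. Compound preincubation 10 min, ambient temperature.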
DT40 TDP1 CPT: qHTS for Inhibitors of human tyrosyl-DNA phosphodiesterase 1 (TDP1): qHTS in cells in presence of CPT. chicken DT40 Tdp1-/-;hTDP1 cells + 20 nM CPT, ATP luminescence, 48 h. Potency, µM (titrated, usually from 46.2 µM), for the others: at the highest dose activity change, negative = growth inhibition, most hits filed as inhibitors. 420,000 compounds, 12% hits; further: potency means the concentration at half of the fitted maximal effect; on the % scale 0 is the no-effect control and ±100 the full control effect; nearly all actives have a fitted effect of over 55% in size
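Chicken DT40 Tdp1-/- cells stably complemented with human TDP1 were seeded at 400 cells/well in medium containing 20 nM camptothecin, exposed to pin-transferred compounds, and grown at 37 °C for at least 48 hr. Viability was read as ATP luminescence.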
An asterisk follows results filed as active; ! = a repeat was not active. Unless noted, the call rests on the fitted dose curve; in most records, active means well fitted curve in the direction sought with a large enough effect; inconclusive means small, poorly fitted or top-dose-only effect, or another doubt; inactive means no such curve, though single readings can be large; an effect the other way counts as inactive or inconclusive.

For CCOc1ccc(S(=O)(=O)NC2CCCC2)cc1C the results were IL-1B inflam inh 42, HepG2 viability -17%, TDP1 cell noCPT -2%, TGFb SMAD3 inh -17%, S-ASM inh -3% and DT40 TDP1 CPT -24%.
For CCOC(=O)c1c(C)[nH]c(C)c1S(=O)(=O)N1CCC(C(=O)NCc2ccccc2Cl)CC1 the results were HepG2 viability -15%, TDP1 cell noCPT -12%, TGFb SMAD3 inh -25% and DT40 TDP1 CPT -23%.
CCC(NC(=O)Cc1c(C)c2c(cc(C)c3c(C)c(C)oc32)oc1=O)C(=O)O (stereo unspecified) was read as IL-1B inflam inh 9, HepG2 viability -23%, TDP1 cell noCPT 3%, TGFb SMAD3 inh -5%, S-ASM inh 82% and DT40 TDP1 CPT 8%.
Screening O=C(CN1C(=O)c2ccccc2Sc2ncccc21)Nc1cccc(C(F)(F)F)c1 returned HepG2 viability -31%, TDP1 cell noCPT inconclusive, TGFb SMAD3 inh -16% and DT40 TDP1 CPT 18µM*.
Screening CCOC(=O)c1ccccc1NC(=O)c1c2c(nc3ccccc13)C(=O)N(C1CCCCC1)C2 returned HepG2 viability -2%, TDP1 cell noCPT -17%, TGFb SMAD3 inh 42% and DT40 TDP1 CPT -15%.
`Cc1ccc(CN2CCN(Cc3c(C)nn(-c4ccc(F)cc4)c3C)CC2CCO)o1` (stereo unspecified) gave IL-1B inflam inh 18, HepG2 viability 2%, TDP1 cell noCPT -7%, TGFb SMAD3 inh -1%, S-ASM inh 4% and DT40 TDP1 CPT -21%.
For O=C(CSc1nc2ccccc2s1)Nn1cnnc1 the results were IL-1B inflam inh 22, HepG2 viability 10%, TDP1 cell noCPT 7%, TGFb SMAD3 inh 24%, S-ASM inh -6% and DT40 TDP1 CPT 18µM*.
For COC(=O)c1cc(C(=O)Nc2nc3ccccc3[nH]2)cc([N+](=O)[O-])c1 the results were IL-1B inflam inh 19, HepG2 viability 20%, TDP1 cell noCPT 23µM*, TGFb SMAD3 inh 1%, S-ASM inh -17% and DT40 TDP1 CPT -24%.
For CCN(CC)CCCN(C(=O)c1ccc(F)cc1)c1nc(-c2ccc(OC)cc2)cs1 the results were IL-1B inflam inh -93*, HepG2 viability -38%, TDP1 cell noCPT 10µM*, TGFb SMAD3 inh inconclusive, S-ASM inh -1% and DT40 TDP1 CPT 13µM*.
COc1ccc(C(=O)N2CCC3(CCCN(Cc4ccc(C#N)cc4)C3)CC2)cc1 was read as TDP1 cell noCPT 18µM* and DT40 TDP1 CPT -26%.
Screening OCC1(Cc2cccc(F)c2)CCN(Cc2ccc3cccc(F)c3n2)CC1 returned IL-1B inflam inh -72*, HepG2 viability -37%, TDP1 cell noCPT inconclusive, TGFb SMAD3 inh -23%, S-ASM inh 1% and DT40 TDP1 CPT inconclusive.
For COc1cc(NC(=O)CCN2CC(C)OC(C)C2)cc(OC)c1 (stereo unspecified) the results were IL-1B inflam inh -4, HepG2 viability 38%, TDP1 cell noCPT -2%, TGFb SMAD3 inh -1%, S-ASM inh 0% and DT40 TDP1 CPT 2%.
